Laboratory results published in PubChem BioAssay AID1345085 (National Center for Advancing Translational Sciences (NCATS), 2018).
Records with an inconclusive call do not appear. The source made the active and inactive calls. Calls follow the shape of the dose curve; as a rule, active = well fitted cell-killing curve with a large enough effect; inconclusive = small, poorly fitted or top-dose-only effect, or effect the other way; inactive = no such curve, though single readings can be large or run the other way.

These compounds were tested on CAOV3 (assay: Confirmatory qHTS for gynecologic anti-cancer compounds from libraries of approved drugs and bioactive compounds). Details: gynecologic cancer cell panel viability, ATPlite luminescence, 48 h; series mostly up to 57.6 µM.
Method in brief: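 IC50 values derive from an ATPlite ATP-content luminescence assay following 48 h treatment at 37 C. Each compound ran as an 11-concentration, threefold series (57.5 uM to 0.977 nM); HEK 293T served as control line for selectivity index.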
% is scaled to controls: 0 for no effect and ±100 for the full control effect; potency is read from the fitted curve at half-maximal effect.
Also: nearly all actives have a fitted effect of over 55% in size.

| Structure (SMILES) | Potency | activity change, negative = viability loss |
| --- | --- | --- |
| Cc1ccc(C(=O)Nc2ccc(CN3CCN(C)CC3)c(C(F)(F)F)c2)cc1C#Cc1cnc2[nH]ncc2c1 | 30.6 µM (active) | – |
| Cc1cnc(Nc2ccc(OCCN3CCCC3)cc2)nc1Nc1cccc(S(=O)(=O)NC(C)(C)C)c1 | 7.69 µM (active) | – |
| Cc1cc(SCc2sc(-c3ccc(C(F)(F)F)cc3)nc2C)ccc1OCC(=O)O | inactive | – |
| Cn1cnc2c(F)c(Nc3ccc(Br)cc3Cl)c(C(=O)NOCCO)cc21 | inactive | – |
| OCc1ccc(-c2ccc(-c3ccc(CO)s3)o2)s1 | 0.668 µM (active) | – |
| Cc1cnc(Nc2ccc(CN3CCOCC3)cc2)nc1Nc1cccc(S(=O)(=O)NC(C)(C)C)c1 | 3.85 µM (active) | – |
| O=C(Nc1cn[nH]c1-c1nc2ccc(CN3CCOCC3)cc2[nH]1)NC1CC1 | 0.122 µM (active) | – |
| N#CC1(c2cccc(C(=O)Nc3cc(Oc4ccc5nc(NC(=O)C6CC6)sc5n4)ccc3F)c2Cl)CC1 | inactive | – |
| CC(Oc1cc(-n2cnc3ccc(CN4CCN(C)CC4)cc32)sc1C(N)=O)c1ccccc1C(F)(F)F (centres undefined) | 27.3 µM (active) | – |
| COc1c(C)c2c(c(O)c1C/C=C(\C)CCC(=O)O)C(=O)OC2 | inactive | – |
| O=C(NOCC1CC1)c1ccc(F)c(F)c1Nc1ccc(I)cc1Cl | inactive | – |
| CCCCN(CCCC)C(=O)CN1C[C@H](c2ccc3c(c2)OCO3)[C@@H](C(=O)O)[C@@H]1c1ccc(OC)cc1 | inactive | – |
| Cc1ccccc1C(OCCN(C)C)c1ccccc1 (centres undefined) | inactive | – |
| Cn1cnc2c(F)c(Nc3ccc(Br)cc3F)c(C(=O)NOCCO)cc21 | inactive | – |
| CNC(=O)c1ccccc1Nc1nc(Nc2ccc(N3CCOCC3)cc2OC)ncc1Cl | 1.37 µM (active) | – |
| C=CC(=O)Nc1cc2c(Nc3ccc(F)c(Cl)c3)ncnc2cc1OCCCN1CCOCC1 | 27.3 µM (active) | – |
| COc1cc2c(c(OC)c1OC)-c1ccc(OC)c(=O)cc1[C@@H](NC(C)=O)CC2 | inactive | – |

| Structure (SMILES) | Potency | activity change, negative = viability loss |
| --- | --- | --- |
| C[C@@]1(C(=O)Nc2ccc(F)nc2)CCCN1c1nc(Nc2cc(C3CC3)[nH]n2)c2cccn2n1 | 12.2 µM (active) | – |
| Cn1cc(-c2ccc3ncc(Cc4ccc5ncccc5c4)n3n2)cn1 | inactive | – |
| CC(C)c1nn(-c2c(Cl)cccc2Cl)c2nc(Cc3ccc(OCCO)cc3)[nH]c(=O)c12 | inactive | – |
| CCOc1cc2ncc(C#N)c(Nc3ccc(F)c(Cl)c3)c2cc1NC(=O)/C=C/CN(C)C | 19.3 µM (active) | – |
| Cc1[nH]c2ccccc2c1CCNCc1ccc(/C=C/C(=O)NO)cc1 | 0.685 µM (active) | – |
| COc1cc(Nc2ncc(F)c(Nc3ccc4c(n3)N(COP(=O)(O)O)C(=O)C(C)(C)O4)n2)cc(OC)c1OC | 3.43 µM (active) | – |
| CCc1c2c(nc3ccc(O)cc13)-c1cc3c(c(=O)n1C2)COC(=O)[C@]3(O)CC | 0.0385 µM (active) | – |
| CCCC(Nc1nc(-c2ccc(NC(=O)NCC)c(OC)c2)ncc1C)c1cccnc1 (centres undefined) | inactive | – |
| CCC1=CC2CN(C1)Cc1c([nH]c3ccccc13)[C@@](C(=O)OC)(c1cc3c(cc1OC)N(C)[C@H]1[C@@](O)(C(=O)OC)[C@H](OC(C)=O)[C@]4(CC)C=CCN5CC[C@]31[C@@H]54)C2 (some centres undefined) | inactive | – |
| Nc1ncn([C@@H]2O[C@H](CO)[C@@H](O)[C@H]2O)c(=O)n1 | inactive | – |
| COc1cc2c(cc1-c1c(C)noc1C)ncc1[nH]c(=O)n(C(C)c3ccccn3)c12 (centres undefined) | 1.09 µM (active) | – |
| Cc1cnc(CNC(=O)c2c(=O)c3ccc(N4CCCN(C)CC4)nc3n3c2sc2ccccc23)cn1 | – | 22.5% [at 10.7 µM] (inactive) |
| CC(C)C[C@H](NC(=O)[C@H](CCc1ccccc1)NC(=O)CN1CCOCC1)C(=O)N[C@@H](Cc1ccccc1)C(=O)N[C@@H](CC(C)C)C(=O)[C@@]1(C)CO1 | 3.06 µM (active) | – |
| Cc1ccc(C(=O)N(CCCN)C(c2nc3cc(Cl)ccc3c(=O)n2Cc2ccccc2)C(C)C)cc1 (centres undefined) | 17.2 µM (active) | – |
| COc1cccc2c1C(=O)c1c(O)c3c(c(O)c1C2=O)C[C@@](O)(C(=O)CO)C[C@@H]3O[C@H]1C[C@H](N)[C@H](O)[C@H](C)O1 | 2.43 µM (active) | – |
| Cc1nc(Nc2ncc(C(=O)Nc3c(C)cccc3Cl)s2)cc(N2CCN(CCO)CC2)n1 | 24.3 µM (active) | – |
| CO[C@@]12[C@H](COC(N)=O)C3=C(C(=O)C(C)=C(N)C3=O)N1C[C@@H]1N[C@@H]12 | inactive | – |
